Inconclusive results are not listed. A number with no mark means an inactive call. Active and inactive are the calls of the source. Unless noted, the call rests on the fitted dose curve; in most records, active means well fitted curve in the direction sought with a large enough effect in the repeat runs; inconclusive means weak or mixed curves; inactive means no such curve, though single readings can be large; an effect the other way counts as inactive or inconclusive.
Molecular target: Cytochrome P450 2D6 (Homo sapiens) (UniProt P10635)
Assay: Cytochrome P450 family 2 subfamily D member 6 (CYP2D6) small molecule antagonists: luciferase biochemical (cell-free) qHTS assay (AID 1645840); further: nearly all actives have a fitted effect of over 55% in size; further: potency means the concentration at half of the fitted maximal effect
Details: P450-Glo CYP2D6 enzyme, luciferin luminescence, 1 h; series mostly up to 57.4 µM; activity change, negative = inhibition: at the top concentration
In short: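 P450-Glo CYP2D6 system: proluciferin substrate converted by enzyme to luciferin, read by luminescence proportional to activity. Enzyme-substrate mix with compound 10 min at room temperature, then NADPH regeneration 1 h before detection reagent.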
On the % scale 0 is the no-effect control and ±100 the full control effect.

Cytochrome P450 2D6 (Homo sapiens), sequence (P10635 whole entry, looked up): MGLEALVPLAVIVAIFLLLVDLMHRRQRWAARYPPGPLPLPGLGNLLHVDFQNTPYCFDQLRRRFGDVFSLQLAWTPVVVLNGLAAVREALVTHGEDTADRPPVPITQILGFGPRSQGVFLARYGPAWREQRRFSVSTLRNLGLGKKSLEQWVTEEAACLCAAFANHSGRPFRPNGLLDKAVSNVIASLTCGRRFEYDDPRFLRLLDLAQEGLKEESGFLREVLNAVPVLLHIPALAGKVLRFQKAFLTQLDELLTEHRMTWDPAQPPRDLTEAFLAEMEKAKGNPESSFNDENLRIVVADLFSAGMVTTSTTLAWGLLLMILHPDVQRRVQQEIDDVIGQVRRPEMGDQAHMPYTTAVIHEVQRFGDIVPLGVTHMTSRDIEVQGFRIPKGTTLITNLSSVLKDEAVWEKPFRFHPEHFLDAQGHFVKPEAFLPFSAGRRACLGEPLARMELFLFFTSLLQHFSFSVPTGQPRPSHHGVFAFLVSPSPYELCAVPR

Structure (SMILES) | activity change, negative = inhibition | Potency
CC(C)c1c(CN(C)C(C)Cc2ccccc2)n(C)n(-c2ccccc2)c1=O (centres undefined) | -28.9% | –
CCC1(CC)C(=O)C=CNC1=O | -2.26% | –
O=C1OC(CCN2CCCCC2)OC1(c1ccccc1)c1ccccc1 (centres undefined) | – | 0.617 µM (active)
Oc1ccc(Cl)cc1 | -6.51% | –
COP(=S)(OC)Oc1ccc(S(=O)(=O)N(C)C)cc1 | -12.1% | –
CC(=O)NC1CCSC1=O (centres undefined) | -0.278% | –
CN1C(=O)NC(=O)C(C)(C2=CCCCC2)C1=O (centres undefined) | 5.71% | –
CC(C)=CC1C(C(=O)OCN2C(=O)C3=C(CCCC3)C2=O)C1(C)C (centres undefined) | – | 6.92 µM (active)
COc1ccc2c3c1O[C@H]1[C@H](O)CC[C@H]4[C@@H](C2)N(C)CC[C@@]341 | -19.5% [at 115 µM] | –
COC(=O)C(Cl)C(=O)OC | 7.27% | –
CNCC(=O)c1ccc(O)c(O)c1 | -2.94% | –
Clc1ccc(C(c2ccc(Cl)cc2)C(Cl)(Cl)Cl)cc1 | -21.7% | –
Cc1ncsc1CCCl | 3.97% | –
O=c1c(C2CC(c3ccc(-c4ccc(Br)cc4)cc3)Cc3ccccc32)c(O)sc2ccccc12 (centres undefined) | -0.0114% | –

Molecular target: Cytochrome P450 2C9 (Homo sapiens) (UniProt P11712)
Assay: Cytochrome P450 family 2 subfamily C member 9 (CYP2C9) small molecule antagonists: luciferase biochemical (cell-free) qHTS assay (AID 1645842); further: nearly all actives have a fitted effect of over 55% in size; further: potency means the concentration at half of the fitted maximal effect
Details: P450-Glo CYP2C9 enzyme assay, luciferin luminescence; series mostly up to 57.4 µM; activity change, negative = inhibition: at the top concentration
In short: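 P450-Glo CYP2C9 system: proluciferin substrate with enzyme in mix containing 0.4% BSA, 10 min at room temperature, then NADPH regeneration solution added and incubated 1 h at 37C. Detection reagent stopped reaction; luminescence read after 20 min as RLU.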

Cytochrome P450 2C9 (Homo sapiens), sequence (P11712 whole entry, looked up): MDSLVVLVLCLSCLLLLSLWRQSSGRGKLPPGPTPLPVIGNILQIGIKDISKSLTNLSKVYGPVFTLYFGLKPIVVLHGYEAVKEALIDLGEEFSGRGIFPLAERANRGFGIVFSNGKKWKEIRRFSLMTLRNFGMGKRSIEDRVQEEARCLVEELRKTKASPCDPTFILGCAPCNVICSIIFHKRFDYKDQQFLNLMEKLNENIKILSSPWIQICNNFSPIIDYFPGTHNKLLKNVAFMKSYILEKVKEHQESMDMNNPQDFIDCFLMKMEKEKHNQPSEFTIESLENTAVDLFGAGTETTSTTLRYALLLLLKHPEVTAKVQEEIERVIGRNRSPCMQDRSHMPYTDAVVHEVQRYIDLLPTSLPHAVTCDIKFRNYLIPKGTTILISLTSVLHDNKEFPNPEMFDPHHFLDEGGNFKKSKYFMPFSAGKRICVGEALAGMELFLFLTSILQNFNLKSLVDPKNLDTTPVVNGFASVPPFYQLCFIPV

Structure (SMILES) | activity change, negative = inhibition | Potency
NNc1ccccc1 | -21.3% | –
CC(=O)C1CCOC1=O (centres undefined) | -1.52% | –
COc1ccc2c(c1OC)C(=O)O[C@H]2[C@@H]1c2cc3c(cc2CCN1C)OCO3 | – | 4.9 µM (active)
C[C@]12CCC(=O)C=C1CC[C@@H]1[C@H]3CC[C@](C)(O)[C@@]3(C)CC[C@@H]12 | – | 42.6 µM (active)
CC(=O)OCC1=C(C(=O)O)N2C(=O)[C@@H](N)[C@H]2SC1 | 8.53% [at 23.9 µM] | –
CC(C)NC(C)C | 14.9% | –
CN1CCC(O)(c2ccc(F)cc2)C(C(=O)c2ccc(F)cc2)C1 (centres undefined) | -2.78% | –
CC(C)(C)NCC(O)c1cc(Cl)c(N)c(C(F)(F)F)c1 (centres undefined) | 27.7% | –
COc1cccc(C(=O)CCN[C@@H](C)[C@H](O)c2ccccc2)c1 | – | 30.9 µM (active)
C[C@]12CC[C@H]3[C@@H](CC[C@@]45O[C@H]4C(O)=C(C#N)C[C@]35C)[C@H]1CC[C@H]2O | -1.81% | –
CCCOC(=O)c1cncn1C(C)c1ccccc1 (centres undefined) | – | 13.8 µM (active)
CCOP(=S)(OCC)Oc1ccc2c(C)c(Cl)c(=O)oc2c1 | – | 6.92 µM (active)
O=C(Nc1ccc(Br)cc1)c1cc(Br)cc(Br)c1O | – | 3.47 µM (active)
O=C(O)c1ccc(=O)[nH]c1 | 9.78% | –
C=CCN1C[C@H](C)N([C@H](c2ccc(C(=O)N(CC)CC)cc2)c2cccc(OC)c2)C[C@H]1C | -4.24% | –
CC[N+]1(CC)CCC(OC(=O)C(O)(c2ccccc2)c2ccccc2)C1 (centres undefined) | -5.19% | –

Structure (SMILES) | activity change, negative = inhibition | Potency
O=c1[nH]oc2c1CCNC2 | 10.5% | –
CCCCCCC(=O)CCCCCC/C=C/C[C@@H](O)[C@H](O)[C@@](N)(CO)C(=O)O | 8.01% [at 23.9 µM] | –
CC(C)c1c(CN(C)C(C)Cc2ccccc2)n(C)n(-c2ccccc2)c1=O (centres undefined) | – | 7.76 µM (active)
Oc1ccc(Cl)cc1 | 3.76% | –
COP(=S)(OC)Oc1ccc(S(=O)(=O)N(C)C)cc1 | – | 0.617 µM (active)
C[C@]12CC[C@H]3[C@@H](CCC4=CC(=O)CC[C@@H]43)[C@@H]1CC[C@@H]2OC(=O)CCC1CCCCC1 | – | 24.5 µM (active)
CN1C(=O)NC(=O)C(C)(C2=CCCCC2)C1=O (centres undefined) | 10.5% | –
CC(C)=CC1C(C(=O)OCN2C(=O)C3=C(CCCC3)C2=O)C1(C)C (centres undefined) | – | 8.71 µM (active)
COc1ccc2c3c1O[C@H]1[C@H](O)CC[C@H]4[C@@H](C2)N(C)CC[C@@]341 | 12.6% [at 115 µM] | –
COc1cc(CCN)cc(OC)c1OC | -2.45% [at 115 µM] | –
COC(=O)C(Cl)C(=O)OC | 7.84% | –
CNCC(=O)c1ccc(O)c(O)c1 | 1.21% | –
CC(C(=O)c1ccccc1)N(C)C (centres undefined) | -22.1% | –
Clc1ccc(C(c2ccc(Cl)cc2)C(Cl)(Cl)Cl)cc1 | – | 2.19 µM (active)
Cc1ncsc1CCCl | 15% | –
O=c1c(C2CC(c3ccc(-c4ccc(Br)cc4)cc3)Cc3ccccc32)c(O)sc2ccccc12 (centres undefined) | – | 9.77 µM (active)

Test system: not listed separately
Assay: Cytotoxicity counterscreen for inhibitors of SARS-CoV-2 cell entry (AID 1645845; calls by dose curve; further: nearly all actives have a fitted effect of over 50% in size)
Details: cell viability (SARS-CoV-2 entry assay cells); series mostly up to 57.1 µM; activity change, negative = cytotoxicity: at the top concentration
In short: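 After a 15 min room-temperature ATPLite 1step step, luminescence reflected ATP remaining in HEK293-ACE2 cells exposed to compound for 1 h plus 48 h at 37 C, with percent activity set by cell and no-cell controls.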

Structure (SMILES) | activity change, negative = cytotoxicity [%] | outcome
COc1ccc2c(c1OC)C(=O)O[C@H]2[C@@H]1c2cc3c(cc2CCN1C)OCO3 | 4.73 | –
CC(C)NC(C)C | – | inactive
CC(C)(C)NCC(O)c1cc(Cl)c(N)c(C(F)(F)F)c1 (centres undefined) | 0.151 | –
COc1cccc(C(=O)CCN[C@@H](C)[C@H](O)c2ccccc2)c1 | -2.59 | –
C[C@]12CC[C@H]3[C@@H](CC[C@@]45O[C@H]4C(O)=C(C#N)C[C@]35C)[C@H]1CC[C@H]2O | – | inactive
CCOP(=S)(OCC)Oc1ccc2c(C)c(Cl)c(=O)oc2c1 | – | inactive
O=C(Nc1ccc(Br)cc1)c1cc(Br)cc(Br)c1O | -28.4 | –
Oc1ccc(Cl)cc1 | -6.94 | –
COP(=S)(OC)Oc1ccc(S(=O)(=O)N(C)C)cc1 | -3.54 | –
C[C@]12CC[C@H]3[C@@H](CCC4=CC(=O)CC[C@@H]43)[C@@H]1CC[C@@H]2OC(=O)CCC1CCCCC1 | – | inactive
CN1C(=O)NC(=O)C(C)(C2=CCCCC2)C1=O (centres undefined) | – | inactive
Clc1ccc(C(c2ccc(Cl)cc2)C(Cl)(Cl)Cl)cc1 | – | inactive
Cc1ncsc1CCCl | – | inactive
